Hit rate of the full screen: of about 37,000 compounds, about 2,800 (7.6%) were called active. Roughly 1% stayed inconclusive and do not appear here. Many of the other results were omitted from the sample, so actives are more common in it than they were. Values without a mark were called inactive. Rule as the data show it: active = inhibition above about 80%; inconclusive = no clear call, values can overlap the other calls; inactive = below that.

Our source for the inhibition values is PubChem BioAssay AID2330 (Broad Institute, 2010).

The experiment can be described thus: NOMO-1 AML cell viability reduction, primary screen, STK33 inhibitor project, CellTiter-Glo luminescence (AID 2330). As to conditions: NOMO-1 AML viability, 72 h, active compounds read high, concentration not given here. (In ATP-based viability assays light output follows the ATP content of the culture.)
As usually defined, the inhibition is the relative decrease from the control value, in per cent. For the molecule `COc1ccc(CN(C)C[C@H]2Oc3c(NC(=O)Nc4ccccc4)cccc3C(=O)N([C@@H](C)CO)C[C@@H]2C)cc1`, the inhibition is 56.6%.
Next, `C[C@@H]1CN([C@@H](C)CO)C(=O)c2cccc(NC(=O)c3cnccn3)c2O[C@H]1CN(C)Cc1ccc(C(=O)O)cc1`: -15.7%; `C[C@@H]1CN([C@@H](C)CO)C(=O)c2cc(NC(=O)Nc3ccc4c(c3)OCO4)ccc2O[C@@H]1CN(C)Cc1ccc(Oc2ccccc2)cc1`: 66%.
Consider `COc1cc(/C=C/C(=O)O[C@@H]2O[C@H](CO[C@@H]3O[C@H](CO)[C@@H](O)[C@H](O)[C@H]3O)[C@@H](O)[C@H](O)[C@H]2OC(=O)/C=C/c2cc(OC)c(O)c(OC)c2)cc(OC)c1O`, for which the inhibition is 14.7%.
On to `O=C(CSc1nnc(-c2ccncc2)n1-c1ccccc1)Nc1ccc(Cl)c(Cl)c1`, for which the inhibition is 33.8%.
Regarding `COC(=O)c1scc(S(=O)(=O)C(C)(C)C)c1-n1cccc1`, the inhibition was 100% (active).
In the case of `CCN1CCN(S(=O)(=O)c2cc(OCC(N)=O)c(C)cc2Cl)CC1`, the inhibition was 12.8%.
Turning to `COc1ccc(Cl)cc1NC(=O)CSc1nnc(-c2ccc(Cl)c(Cl)c2)n1C`, the inhibition was 17.7%.
In the case of `O=C1Cc2ccc(F)cc2CC1C1=Cc2ccc(F)cc2CC1` (stereo unspecified), the inhibition was 114% (active).
As for `C[C@H](CO)N1C[C@H](C)[C@H](CN(C)C)Oc2c(NC(=O)C3CCOCC3)cccc2C1=O`, the inhibition was -4.27%.
Take `COc1ccc(NC(=S)NCc2cc(C)n(C)n2)cc1OC`: the inhibition was 6.06%.
Next, `S=c1cc(-c2ccccc2)oc(-c2ccccc2)c1`: 61.2%.
Next, `Cc1c(Cl)cccc1NC(=O)Cn1cc(C(=O)c2cccs2)c2ccccc21`: 88.1% (active); `CNC[C@@H]1Oc2ccc(NC(=O)Nc3ccc4c(c3)OCO4)cc2C(=O)N([C@H](C)CO)C[C@@H]1C`: 6.4%.
Next, `COc1ccc(NC(=O)Nc2ccc3c(c2)C(=O)N([C@H](C)CO)C[C@H](C)[C@@H](CN(C)C(=O)Nc2ccc4c(c2)OCO4)O3)cc1`: 14.3%; `C[C@H](CO)N1C[C@H](C)[C@@H](CN(C)Cc2ccccc2)Oc2c(NC(=O)CCCCCC(=O)Nc3ccccc3N)cccc2C1=O`: 126% (active).
Take `O=C(CSc1nnc2c(n1)[nH]c1ccccc12)Nc1cccc(C(F)(F)F)c1`: the inhibition was 112% (active).
For `C[C@@H]1CN([C@H](C)CO)C(=O)Cc2cc(NC(=O)c3ccncc3)ccc2O[C@H]1CN(C)S(=O)(=O)c1cccs1`, the inhibition is 13.9%.
`O=C1CC(c2ccccc2)C(=O)N1c1ccc(F)cc1` (stereo unspecified): the inhibition was 22.5%.
As to `Cc1nnc(SCc2ccc(C(=O)c3ccc(Cl)cc3)o2)n1-c1ccccc1`, the inhibition is -16.2%.
With `C[C@H](CO)N1C[C@H](C)[C@@H](CN(C)C(=O)Nc2ccccc2)Oc2ccc(N(C)C)cc2C1=O`, the inhibition is 14.4%.
Take `CC(C)NC(=O)N(C)C[C@H]1Oc2c(NC(=O)C3CCCCC3)cccc2C(=O)N([C@@H](C)CO)C[C@H]1C`: the inhibition was -7.34%.
For `COC(=O)C1=C(C)Nc2c(c(=O)n(C)c(=O)n2C)C1c1cccc(OCc2ccccc2)c1` (stereo unspecified), the inhibition is 7.28%.
`C[C@H]1CN([C@@H](C)CO)C(=O)c2cccc(NC(=O)Nc3ccc(C(F)(F)F)cc3)c2O[C@@H]1CN(C)Cc1ccccc1`: the inhibition was 72.2%.
Take `COc1ccc(NC(=O)Nc2ccc3c(c2)C(=O)N([C@@H](C)CO)C[C@@H](C)[C@H](CN(C)Cc2ccc(Cl)c(Cl)c2)O3)cc1`: the inhibition is 39.3%.
Next, `C[C@@H]1CN([C@H](C)CO)C(=O)Cc2cc(NC(=O)NC3CCCCC3)ccc2O[C@H]1CN(C)Cc1ccc(Cl)c(Cl)c1`: 20.7%; `COc1ccccc1NC(=O)CSc1nc2cc3ccccc3cc2[nH]1`: 108% (active).
Turning to `Cc1ccc(S(=O)(=O)Nc2ccc3c(c2)C(=O)N([C@@H](C)CO)C[C@H](C)[C@H](CN(C)C(=O)Nc2ccc(C(F)(F)F)cc2)O3)cc1`, the inhibition was 4.18%.
Turning to `C[C@@H]1CN([C@@H](C)CO)C(=O)Cc2cc(NC(=O)Nc3ccc4c(c3)OCO4)ccc2O[C@@H]1CN(C)S(=O)(=O)c1ccc(Cl)cc1`, the inhibition was 30.8%.
Next, `C[C@H](CO)N1C[C@H](C)[C@H](CN(C)Cc2ccc(-c3ccccc3)cc2)Oc2ccc(NS(=O)(=O)c3ccccc3)cc2C1=O`: 93.2% (active); `COc1cc(OC)c(NC(=O)CSc2nnc(-c3ccncc3)n2-c2ccccc2)cc1Cl`: 37.4%; `CCC/C=C/C=C/C1CC(O)C(O)C1C(=O)O` (stereo unspecified): 4.09%.
On to `COc1ccc(S(=O)(=O)Nc2ccc3c(c2)CC(=O)N([C@@H](C)CO)C[C@@H](C)[C@@H](CN(C)Cc2ccc(C(=O)Nc4ccccc4N)cc2)O3)cc1`, for which the inhibition was 100% (active).
Next, `C[C@@H]1CN([C@H](C)CO)C(=O)Cc2cc(NC(=O)Cn3cnnn3)ccc2O[C@H]1CN(C)Cc1ccc(C(F)(F)F)cc1`: -4.05%; `C[C@H](CO)N1C[C@H](C)[C@@H](CN(C)S(C)(=O)=O)Oc2c(NC(=O)c3ccc(-c4nccs4)cc3)cccc2C1=O`: 3.98%; `Cc1nc2ccccc2n1CC(O)COc1ccc(C2C=CCC2)cc1` (stereo unspecified): 85% (active).
Next, `CCCn1c2ccccc2c2nnc(SCC(=O)Nc3cccc4ccccc34)nc21`: 9.77%.
The result for `Cc1c(CCC(=O)O)c(=O)oc2cc(OCc3ccc(Br)cc3)ccc12` reads 19.3%; that for `Cc1ccc(OCc2n[nH]c(=S)n2C2CCCCC2)c2c1CCC2`, 111% (active); that for `COC(=O)c1c(-c2cccnc2)csc1NC(=O)c1cc(-c2ccc(C)o2)nc2ccccc12`, 86.9% (active).
In the case of `Cc1ccc(NC(=O)C2C3C=CC(C3)C2C(=O)O)cc1` (stereo unspecified), the inhibition was -5.27%.
As to `O=C(O)c1c(Br)c(Br)c(Br)c(Br)c1-c1c2ccc(=O)cc-2oc2cc(O)ccc12`, the inhibition was 21.5%.
Next, `COc1ccc(NC(=O)CSc2nnc(-c3ccc(Br)cc3)n2C)cc1`: 16.2%.
Regarding `C[C@H](CO)N1C[C@H](C)[C@H](CN(C)Cc2ccncc2)Oc2ccc(NC(=O)Cc3cn(C)c4ccccc34)cc2CC1=O`, the inhibition is 6.89%.
As for `C[C@H](CO)N1C[C@H](C)[C@@H](CN(C)S(=O)(=O)c2ccc(F)cc2)Oc2c(NC(=O)Nc3ccccc3)cccc2C1=O`, the inhibition is 8.66%.
Turning to `C[C@H](CO)N1C[C@H](C)[C@H](CN(C)C(=O)Nc2ccc(C(F)(F)F)cc2)Oc2ccc(NS(C)(=O)=O)cc2CC1=O`, the inhibition was -2.28%.
